Data taken from the supplement of paper PMC6992640.
± gives the standard deviation of the averaged measurements.

Experiments:
Assay in all cases: cell viability (% of vehicle); higher = less cytotoxic
Details in all cases: 10 µM; 72 h
HCI01 = system: HCI01 (cells of a triple-negative basal-like breast cancer xenograft)
HCI03 = system: HCI03 (cells of an ER-positive luminal breast cancer xenograft)
HCI09 = system: HCI09 (cells of a triple-negative luminal androgen receptor type breast cancer xenograft)
HCI11 = system: HCI11 (cells of an ER-positive luminal breast cancer xenograft)
HCI13 = system: HCI13 (cells of an ER-positive luminal breast cancer xenograft)
HCI16 = system: HCI16 (cells of a triple-negative basal-like breast cancer xenograft)
UCD52 = system: UCD52 (cells of a triple-negative basal-like breast cancer xenograft)
WHIM2 = system: WHIM2 (cells of a triple-negative basal-like breast cancer xenograft)
WHIM30 = system: WHIM30 (cells of a triple-negative basal-like breast cancer xenograft)
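Also: PDX cells carrying CMV promoter-driven luciferase, viability read as total photon flux per second by IVIS imaging following D-luciferin, vehicle control 0.1% DMSO.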

SMILES | cell viability (HCI01) | cell viability (HCI03) | cell viability (HCI09) | cell viability (HCI11) | cell viability (HCI13) | cell viability (HCI16) | cell viability (UCD52) | cell viability (WHIM2) | cell viability (WHIM30)
CN(C)C(=O)COC(=O)Cc1ccc(OC(=O)c2ccc(N=C(N)N)cc2)cc1.CS(=O)(=O)O [Camostat Mesilate] | 105 ± 24 | 133 | 85.2 ± 6.6 | 70.7 | 109 ± 5.7 | 112 | 99.8 ± 6.7 | 108 ± 5.9 | 110 ± 5.2
CC(=O)N(c1onc(C)c1C)S(=O)(=O)c1ccc(N)cc1 [Sulfisoxazole Acetyl] | 90.9 ± 1.4 | 116 | 90.9 ± 11 | 95.7 | 95.2 ± 3.5 | 104 | 92.77 ± 0.54 | 106 ± 3.9 | 103 ± 1.9
COc1cc2nccc(Oc3ccc(NC(=O)C4(C(=O)Nc5ccc(F)cc5)CC4)cc3)c2cc1OC | 108 ± 6.6 | 114 | 91.5 ± 2 | 88.9 | 97.7 ± 13 | 93.8 | 88.3 ± 15 | 90.1 ± 11 | 116 ± 3.4
C[N+](C)(CCOc1ccccc1)Cc1ccccc1.O=C(O)c1cc2ccccc2cc1[O-] [Bephenium Hydroxynaphthoate] | 121 ± 9.4 | 127 | 128 ± 23 | 125 | 103 ± 21 | 104 | 89.6 ± 12 | 112 ± 22 | 151 ± 20
Cc1c(-c2ccccc2)oc2c(C(=O)OCCN3CCCCC3)cccc2c1=O.Cl [Flavoxate hydrochloride] | 87 ± 21 | 123 | 115.8 ± 0.74 | 90.9 | 128 ± 27 | 119 | 99.5 ± 2 | 88.5 ± 24 | 107 ± 9.2
CC(=O)[N-]S(=O)(=O)c1ccc(N)cc1.[Na+] [Sulfacetamide Sodium] | 98.2 ± 1.3 | 86.1 | 87.3 ± 15 | 104 | 96.8 ± 5.9 | 79.7 | 72.9 ± 1.1 | 85.757 ± 0.01 | 109 ± 3.1
CC(C)C1CCC(C(=O)NC(Cc2ccccc2)C(=O)O)CC1 (configuration not stated) [Nateglinide] | 84.1 ± 62 | 131 | 76.3 ± 6.6 | 87.4 | 112 ± 18 | 110 | 94 ± 4.4 | 117 ± 19 | 122 ± 17
COc1ccc2nc(S(=O)Cc3ncc(C)c(OC)c3C)[nH]c2c1 (configuration not stated) [Omeprazole] | 127 ± 30 | 149 | 94.2 ± 5.6 | 102 | 94 ± 3.6 | 121 | 138 ± 16 | 99.8 ± 23 | 192 ± 5.1
